Data on nine targets can be found in the supplement of paper PMC8387472.

Common to all, as to assay: fraction of microhomology deletions among edited reads; higher = more MH deletions
Holding throughout (details): mESC; 2uM; 72 h treatment, harvest day 5

Compound in test [1]: CO[C@H]1/C=C/O[C@@]2(C)Oc3c(C)c(O)c4c(O)c(c(/C=N/N5CCN(C6CCCC6)CC5)c(O)c4c3C2=O)NC(=O)/C(C)=C\C=C\[C@H](C)[C@H](O)[C@@H](C)[C@@H](O)[C@@H](C)[C@H](OC(C)=O)[C@@H]1C [Rifapentine]
Compound in test [2]: COc1ccccc1-c1cc(Nc2cccc(CS(N)(=O)=O)c2)ncn1
Compound in test [3]: C[C@@H]1CN(CC(=O)Nc2ccc3c(c2)Cc2cccc(-c4cc(=O)cc(N5CCOCC5)o4)c2S3)C[C@H](C)O1
Compound in test [4]: Cc1cc(C)nc(SCC(=O)Nc2ncc(Cc3cccc4ccccc34)s2)n1
Compound in test [5]: Cc1cccc(CC(=O)N2CCc3c2ccc(-c2cn(C)c4ncnc(N)c24)c3F)n1
Compound in test [6]: NC(=O)c1ccc2nc(-c3ccc(Oc4ccc(Cl)cc4)cc3)[nH]c2c1 [Chk 2 inhibitor II (BML-277)]
Compound in test [7]: Nc1cc(F)ccc1NC(=O)c1ccc(CNC(=O)/C=C/c2cccnc2)cc1 [Tucidinostat (Chidamide)]
Compound in test [8]: Nc1nc2[nH]cc(CCc3ccc(C(=O)N[C@@H](CCC(=O)O)C(=O)O)cc3)c2c(=O)[nH]1 [Pemetrexed]
Compound in test [9]: Nc1ncnc2c1c(-c1cnc3[nH]ccc3c1)nn2C1CCCC1
Compound in test [10]: O=C(c1cccc(Cl)c1F)N1CCN(Cc2cccc(Nc3nccs3)n2)CC1

Take “44.0 (DMSO control at this site: 1-bp insertion 0.181, MH deletion 0.512, edited 0.123) ACACATACCTTCTTCGAGGCAGCCAGCATGATGAGACAGGTCTCCCACAAACACATCGTGT”: the “fraction of microhomology deletions among edited reads” value is 0.531 in test [1]; 0.451 in test [2]; 0.295 in test [3]; 0.506 in test [4]; 0.384 in [5]; 0.539 in [6]. In addition, the “fraction of microhomology deletions among edited reads” value in test [7] was 0.491; in test [8] it was 0.583; in test [9], 0.479; in [10], 0.486.

Regarding “18.0 (DMSO control at this site: 1-bp insertion 0.114, MH deletion 0.789, edited 0.094) GCGCAAGTGCATAAGTTTTTCTTAAGGCGTGCCTTTAAGGCGTGCCTTTGTCGGTCCTGGA”, the “fraction of microhomology deletions among edited reads” value in test [1] worked out at 0.805; in [2] it was 0.779; in test [3], 0.683; in [4] it was 0.791; in [5], 0.755; in test [6], 0.812. Moreover, the “fraction of microhomology deletions among edited reads” value in test [7] is 0.797; in [8], 0.78; in test [9] it was 0.768; in test [10], 0.777.

For the target “47.0 (DMSO control at this site: 1-bp insertion 0.095, MH deletion 0.585, edited 0.118) GAGTGGTCCCGAGCCAGGAACTGTGTGTGTTGCAGGGGGGCAGTAACTCCCCAACTCCCTC”, the “fraction of microhomology deletions among edited reads” value in [1] turned out to be 0.57; in [2], 0.469; in [3], 0.319; in [4], 0.528; in test [5], 0.477; in [6], 0.494. Moreover, the “fraction of microhomology deletions among edited reads” value in [7] was determined as 0.442; in [8], 0.503; in [9] it was 0.389; in test [10], 0.453.

On to “32.0 (DMSO control at this site: 1-bp insertion 0.03, MH deletion 0.85, edited 0.898) AGAAGTCCAGGATCAGGGGGACTGGGGTCGGGAGGGTGGGGCAGGAAGGAAGCCAGAATCA”, for which the “fraction of microhomology deletions among edited reads” value came out at 0.91 in test [1]; 0.93 in test [2]; 0.896 in test [3]; 0.908 in [4]; 0.897 in test [5]; 0.918 in test [6]. For the same target, the “fraction of microhomology deletions among edited reads” value in test [7] is 0.904; in test [8], 0.928; in test [9] it was 0.886; in test [10], 0.926.

Regarding “30.0 (DMSO control at this site: 1-bp insertion 0.074, MH deletion 0.67, edited 0.142) GAGCTGGCATGAGTATTTGTGCCACATGGCTCCCACATGGCTCCACATGCAAGTTTGAAAC”, the “fraction of microhomology deletions among edited reads” value stood at 0.684 in test [1]; 0.599 in test [2]; 0.335 in test [3]; 0.69 in test [4]; 0.586 in test [5]; 0.67 in test [6]. The “fraction of microhomology deletions among edited reads” value in test [7] turned out to be 0.607; in [8], 0.644; in test [9], 0.635; in test [10], 0.638.

On to “25.0 (DMSO control at this site: 1-bp insertion 0.017, MH deletion 0.774, edited 0.143) GGGCCTGAATGGTGTGGACATCTACTCGCTGGTGAGCTGGTGACTGAAAACATTCAGTGGC”, for which the “fraction of microhomology deletions among edited reads” value in [1] came out at 0.792; in test [2], 0.747; in test [3] it was 0.648; in [4] it was 0.772; in test [5], 0.759; in test [6] it was 0.767. Further, the “fraction of microhomology deletions among edited reads” value in test [7] stood at 0.723; in test [8], 0.744; in test [9] it was 0.784; in [10], 0.769.

“34.0 (DMSO control at this site: 1-bp insertion 0.184, MH deletion 0.385, edited 0.103) ATTATAGGACCCTGAGGGAGCAGAGATGTGGGAATGGGGGCCGAGCCAATTGTGATGTAAG”: the “fraction of microhomology deletions among edited reads” value in [1] amounted to 0.567; in [2], 0.502; in test [3] it was 0.342; in [4] it was 0.517; in test [5] it was 0.483; in [6], 0.486. In addition, the “fraction of microhomology deletions among edited reads” value in test [7] turned out to be 0.409; in test [8], 0.413; in test [9] it was 0.39; in test [10], 0.39.

On to “28.0 (DMSO control at this site: 1-bp insertion 0.035, MH deletion 0.77, edited 0.142) TGGTTCTTCCTTTGTAGAGAGTGTTCATCTGGGAATCTGGGACTTGGATGAGACAATCATT”, for which the “fraction of microhomology deletions among edited reads” value in [1] was determined as 0.794; in [2], 0.755; in test [3], 0.768; in test [4], 0.777; in [5], 0.747; in test [6], 0.768. Besides, the “fraction of microhomology deletions among edited reads” value in test [7] came out at 0.739; in test [8] it was 0.737; in test [9], 0.748; in [10], 0.76.

“42.0 (DMSO control at this site: 1-bp insertion 0.145, MH deletion 0.655, edited 0.132) GGGCTAAACCTATGAGCACAGTAGAACTAAGGGTGGGTGGTGTAGCTAAAGAACTTGACCA”: the “fraction of microhomology deletions among edited reads” value was determined as 0.683 in test [1]; 0.653 in test [2]; 0.384 in [3]; 0.667 in [4]; 0.682 in test [5]; 0.634 in test [6]. Further, the “fraction of microhomology deletions among edited reads” value in test [7] amounted to 0.607; in [8], 0.634; in test [9] it was 0.571; in [10], 0.62.
